Some test systems named below: SN12C renal; UO-31 renal; TK-10 renal; ACHN renal; CAKI-1 renal; A498 renal; CCRF-CEM leukemia; MOLT-4 leukemia; SR leukemia.
Experiment in all cases: NCI-60 one-dose screen, 48 h (100 = growth as untreated, 0 = no growth, -100 = all killed)
Details in all cases: 10 µM unless noted

Results on 15 compounds are retold here after PubChem BioAssay (NCI).

About 83,000 compounds went through this panel and 20% of them were active in at least one assay; those are over-represented in the sample as a whole.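 Activity criterion: percent growth below 10, measured after cells in 96-well plates were exposed to a single compound concentration for 48 hours.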 A number with no mark means an inactive call. The source made the active and inactive calls.

Regarding `CCOc1ccc(-c2nonc2NC(=O)c2cccc(C)c2)cc1OCC`, the growth in the test with SN12C renal is 70.2%; in the test on UO-31 renal it was 70%; in the test with TK-10 renal it was 79.2%; in the test on ACHN renal, 83.9%; in the test on CAKI-1 renal it was 59.8%; with A498 renal, 39.4%. In addition, the values for the growth in the test with CCRF-CEM leukemia and in the test on MOLT-4 leukemia were 23.1% and 4.22% (active), respectively.
`CCOC(=O)c1cc2c(n1Cc1cccc(OC)c1)-c1oncc1CCC2`: the growth in the test on SN12C renal is 56.7%; in the test on UO-31 renal, 16.7%; in the test on TK-10 renal, 48.1%; in the test on ACHN renal, 47.3%; in the test on CAKI-1 renal it was 29.6%; in the test with A498 renal, 6.51% (active). Further, the growth in the test on CCRF-CEM leukemia was 3.19% (active); with MOLT-4 leukemia it was 35.8%; with SR leukemia, 10.1%.
Turning to `COc1cc(NC(=O)CCSc2nc3ccccc3c(=O)n2Cc2ccccc2)cc(OC)c1OC`, the growth is 82.9% in the test with SN12C renal; 45.7% with UO-31 renal; 108% in the test on TK-10 renal; 78.5% with ACHN renal; 72.5% with CAKI-1 renal; 64.6% with A498 renal. Moreover, the growth with CCRF-CEM leukemia was 74.5%; with MOLT-4 leukemia, 69.3%.
In the case of `Nc1ccn(C2O[C@H](CO)[C@@H](O)[C@H]2O)c(=O)n1` (stereo not given in full), the growth is 54.9% in the test with SN12C renal; 100% in the test on UO-31 renal; 125% with TK-10 renal; 79.5% in the test on ACHN renal; 91.3% in the test with CAKI-1 renal; 106% in the test on A498 renal. Also, the growth was 29.2% in the test with CCRF-CEM leukemia, 57.1% in the test on MOLT-4 leukemia and 2.99% (active) in the test with SR leukemia.
Consider `COc1ccc(C2c3ccc4ccccc4c3Oc3ncn(CCCn4ccnc4)c(=N)c32)cc1OC` (stereo not given), for which the growth is 61% in the test on SN12C renal; 38% in the test with UO-31 renal; 52.6% in the test with TK-10 renal; 67.4% in the test with ACHN renal; 60.7% with CAKI-1 renal; 40.3% with A498 renal. The growth was 42.1% with CCRF-CEM leukemia, 61.9% in the test with MOLT-4 leukemia and 26.9% in the test with SR leukemia.
In the case of `COc1cc(NC(=O)CCSc2nc3ccccc3c(=O)n2CCc2ccccn2)cc(OC)c1OC`, the growth in the test on SN12C renal was 92.8%; in the test with UO-31 renal it was 85%; in the test on TK-10 renal, 111%; in the test with ACHN renal it was 91%; with CAKI-1 renal, 89%; with A498 renal, 74.7%. Besides, the growth was 83.2% with CCRF-CEM leukemia and 87.6% with MOLT-4 leukemia.
`COc1cc(CNC(=O)c2ccsc2Nc2ccnc(C(F)(F)F)c2)ccc1O`: the growth in the test with SN12C renal was 94.6%; in the test on UO-31 renal, 82.7%; with TK-10 renal, 99.8%; with ACHN renal, 98.2%; with CAKI-1 renal it was 95.7%; in the test with A498 renal, 93%. For the same compound, the growth in the test on CCRF-CEM leukemia is 83.7%; in the test with MOLT-4 leukemia it was 85.4%.
Consider `CCOC(=O)C1=CN(C)C=C(C(=O)OCC)C1c1cc(Br)c(OCC)c(OC)c1`, for which the growth was 56.5% in the test with SN12C renal; 16.3% in the test with UO-31 renal; 43% with TK-10 renal; 54.6% with ACHN renal; 52.5% in the test on CAKI-1 renal; 59.1% in the test on A498 renal. Besides, the growth in the test with CCRF-CEM leukemia was 32.9%; with MOLT-4 leukemia it was 27.5%.
As for `CC(=O)n1cc(-c2c[nH]c3ccccc23)c(-c2ccc(Cl)cc2)n1`, the growth was 99.8% in the test on SN12C renal; 60.5% in the test with UO-31 renal; 94.9% with TK-10 renal; 78.5% with ACHN renal; 61.2% in the test on CAKI-1 renal; 71.6% in the test on A498 renal. Besides, the results for the growth in the test with CCRF-CEM leukemia, in the test with MOLT-4 leukemia and in the test with SR leukemia were 82.2%, 88.2% and 92.9%, respectively.
Regarding `O=C(Nc1nc2c(s1)CCc1c-2c(Br)n(Cc2ccccc2)c1Br)c1ccccc1`, the growth in the test with SN12C renal is 87.7%; with UO-31 renal, 57.6%; in the test with TK-10 renal, 54.9%; in the test on ACHN renal, 46.8%; with CAKI-1 renal, 67.4%; in the test on A498 renal it was 75%. The growth with CCRF-CEM leukemia was 77%; with MOLT-4 leukemia, 83.1%; in the test with SR leukemia, 70.3%.
For `COc1ccccc1CNC(=O)C1c2ccccc2C(=O)N(CC(C)C)C1c1cccs1` (stereo not given), the growth is 76.6% with SN12C renal; 92% in the test with UO-31 renal; 75.9% in the test on TK-10 renal; 54.2% in the test with ACHN renal; 53.4% with CAKI-1 renal; 42.4% in the test on A498 renal. Also, the growth in the test on CCRF-CEM leukemia is 24%; with MOLT-4 leukemia, 27.1%; in the test on SR leukemia, 17.3%.
As to `Cc1ccc(OCCCCCCNCCO)c(C)c1`, the growth in the test on SN12C renal is 7.94% (active); in the test on UO-31 renal, -21% (active); with TK-10 renal, 28.9%; in the test with ACHN renal, 15.3%; in the test on CAKI-1 renal, -8.91% (active); with A498 renal, 35.3%. The growth in the test on CCRF-CEM leukemia was 7.2% (active); in the test with MOLT-4 leukemia, 10.6%; with SR leukemia it was 11.2%.
In the case of `COc1ccc(-c2cc(=O)c3c(OC)c4ccoc4c(/C=C/C=O)c3o2)cc1`, the growth in the test with SN12C renal is 13%; in the test on UO-31 renal, 44.1%; in the test on TK-10 renal it was 68.7%; in the test with ACHN renal, 75.4%; in the test on CAKI-1 renal it was 95.1%; in the test with A498 renal, 78.8%. The growth in the test on CCRF-CEM leukemia is 0.782% (active); in the test with MOLT-4 leukemia it was -8.67% (active); in the test with SR leukemia it was -8.77% (active).
As to `COc1ccc(C(=O)C2CC2c2ccc(Cl)cc2)cc1` (stereo not given), the growth is 85% with SN12C renal; 64.4% with UO-31 renal; 103% in the test on TK-10 renal; 78.6% in the test with ACHN renal; 87.9% in the test on CAKI-1 renal; 114% in the test on A498 renal. Also, the growth is 9.89% (active) in the test on CCRF-CEM leukemia, 41.2% in the test on MOLT-4 leukemia and 77.8% in the test on SR leukemia.
Consider `Cc1ccc(CN2CCC(C(=O)Nc3ccc(-c4cc5ccccc5[nH]4)cc3)CC2)o1`, for which the growth was 60.7% with SN12C renal; 47.5% with UO-31 renal; 73% in the test with TK-10 renal; 44.3% in the test on ACHN renal; 71.7% in the test with CAKI-1 renal; 4.02% (active) with A498 renal. Also, the growth was 8.89% (active) in the test on CCRF-CEM leukemia, -4.18% (active) in the test with MOLT-4 leukemia and 14.1% with SR leukemia.
